This is a sample that favours compounds with a hit; in the whole collection about 5.3% have one here.
Six1-Eya2 blk = blocks human Six1 binding to Eya2; Q15475+O00167; AlphaScreen GST-Six1/His-Eya2 binding, biochemical; hits give low values; activity change, % (test concentration not listed); hit rate 0.56% among 360,000; in the data active = activity change below about -65%; inconclusive = mostly about -30% to -63%; note: % is set by controls: 0 for no effect and ±100 for the full control effect
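GST-Six1 + His-Eya2 (5X stock: 250/500 nM); Tris pH 8.0, 300 mM NaCl, 0.05% BSA, 0.02% Tween 20; GSH donor/Ni acceptor beads; 1 h 37 °C dark; AlphaScreen readout.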
HP1b chromo inh = inhibitors of HP1-beta chromodomain binding to methylated histone tails; P83916; AlphaScreen HP1-beta / biotin-H3K9me3 peptide binding; Potency, µM (highest dose often 114 µM), without a hit: at the highest dose activity change, negative = inhibition, hits mostly inhibitors; hit rate 0.56% among 390,000; AID 540317; note: potency is the fitted concentration of half-maximal effect; nearly all actives have a fitted effect of over 70% in size
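Compound inhibition of the preformed complex between 50 nM HP1-beta and 50 nM biotinylated H3K9me3 peptide was read by AlphaScreen. Buffer was PBS pH 7.4 with 0.01% Tween-20. Incubations ran 30 min at room temperature, with 10 ug/mL donor/acceptor beads.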
CtBP-E1A inh = inhibitors of CtBP/E1A interaction; AID 651724; hit rate 0.49% among 340,000; AlphaScreen GST-E1A/His-CtBP binding, 1536-well; hits give low values; activity change, % (test concentration not listed); in the data active = activity change below about -65%; inconclusive = mostly about -30% to -63%; note: % is set by controls: 0 for no effect and ±100 for the full control effect
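Protein mix (5X: 125 nM each GST-E1A, His-CtBP) was incubated with pinned compound 2 h at 37 deg C in dark, in 50 mM Tris pH 8.0 buffer with 300 mM NaCl. Glutathione donor and nickel acceptor beads followed; AlphaScreen signal read after 1 h.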
BAZ2B block = inhibitors of human BAZ2B bromodomain; Q9UIF8; AlphaScreen BAZ2B-H3K14Ac peptide displacement; hit rate 4.4% among 360,000; Potency, µM (highest dose often 114 µM), for inactives: at the top dose activity change, negative = inhibition, most hits filed as inhibitors; note: potency is the fitted concentration of half-maximal effect; % is set by controls: 0 for no effect and ±100 for the full control effect; nearly all actives have a fitted effect of over 60% in size
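In this displacement format the biotinylated H3(5-23) peptide acetylated at Lys14 serves as ligand at 50 nM, with BAZ2B at 50 nM in PBS pH 7.4 containing 0.01% Tween-20. Donor and acceptor beads are 10 ug/mL final.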
TDP1 inh = inhibitors of human tyrosyl-DNA phosphodiesterase TDP1; Q9NUW8; recombinant TDP1, AlphaScreen DNA substrate cleavage; Potency, µM (doses to about 130 µM), for inactives: top-dose activity change, negative = inhibition, most hits filed as inhibitors; hit rate 0.28% among 350,000; note: potency is the fitted concentration of half-maximal effect; % is set by controls: 0 for no effect and ±100 for the full control effect; nearly all actives have a fitted effect of over 40% in size
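AlphaScreen read-out: signal falls as enzyme removes the 3' tyrosine-FITC from a 5'-biotinylated DNA oligo (15 nM, 5 min, RT). Enzyme was E. coli-made recombinant Tdp1 at 1 nM, exposed to compound for 15 min beforehand; beads 10 ug/ml, 10 min.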
JMJD2A Tudor = JMJD2A Tudor domain (human) inhibition | AlphaScreen JMJD2A-Tudor / H3K4me3 peptide binding | Potency, µM (doses to about 114 µM), without a hit: at the highest dose activity change, negative = inhibition, usual class: inhibitors | hit rate 4.4% among 390,000 | AID 504339; note: potency is the fitted concentration of half-maximal effect; % is set by controls: 0 for no effect and ±100 for the full control effect; nearly all actives have a fitted effect of over 50% in size
Target sequence (O75164 whole entry, looked up, the tested form may be a part): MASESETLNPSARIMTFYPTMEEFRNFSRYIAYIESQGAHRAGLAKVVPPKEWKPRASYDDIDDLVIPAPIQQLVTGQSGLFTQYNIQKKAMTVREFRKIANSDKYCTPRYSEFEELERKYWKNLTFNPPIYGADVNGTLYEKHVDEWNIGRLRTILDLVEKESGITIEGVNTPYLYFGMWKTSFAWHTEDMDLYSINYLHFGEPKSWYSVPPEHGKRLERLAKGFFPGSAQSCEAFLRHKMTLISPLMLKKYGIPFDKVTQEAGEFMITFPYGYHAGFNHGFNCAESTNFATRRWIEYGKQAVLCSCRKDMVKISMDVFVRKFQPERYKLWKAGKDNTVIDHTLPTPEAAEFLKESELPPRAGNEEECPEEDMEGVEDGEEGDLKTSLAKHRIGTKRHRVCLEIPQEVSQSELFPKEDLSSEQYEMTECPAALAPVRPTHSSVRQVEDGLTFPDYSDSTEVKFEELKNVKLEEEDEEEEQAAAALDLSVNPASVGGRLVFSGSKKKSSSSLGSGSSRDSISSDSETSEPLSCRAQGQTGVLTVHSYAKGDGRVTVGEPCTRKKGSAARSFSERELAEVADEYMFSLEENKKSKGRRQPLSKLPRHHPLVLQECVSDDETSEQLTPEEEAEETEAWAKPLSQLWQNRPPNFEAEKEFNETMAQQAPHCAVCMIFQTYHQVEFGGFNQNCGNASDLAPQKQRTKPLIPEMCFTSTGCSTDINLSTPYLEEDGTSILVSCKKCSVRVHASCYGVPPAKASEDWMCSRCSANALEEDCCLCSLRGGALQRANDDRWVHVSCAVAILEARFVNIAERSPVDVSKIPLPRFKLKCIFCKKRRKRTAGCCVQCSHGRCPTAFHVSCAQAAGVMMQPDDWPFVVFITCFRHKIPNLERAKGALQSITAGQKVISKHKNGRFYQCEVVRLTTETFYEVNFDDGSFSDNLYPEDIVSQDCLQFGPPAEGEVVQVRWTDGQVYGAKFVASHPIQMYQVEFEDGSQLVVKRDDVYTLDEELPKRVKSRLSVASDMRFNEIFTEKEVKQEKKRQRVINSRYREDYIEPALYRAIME
* marks the source's active call; other numbers are inactive results; ? = inconclusive; · = no result given; [ ] = another dose, or the depositor's remark. Unless noted, calls come from the whole dose curve; as a rule, active = well fitted inhibition curve with a large enough effect; inconclusive = small, poorly fitted or top-dose-only effect; inactive = no such curve, though single readings can be large or run the other way.

SMILES	Six1-Eya2 blk	HP1b chromo inh	CtBP-E1A inh	BAZ2B block	TDP1 inh	JMJD2A Tudor
Cc1n[nH]c(=S)n1/N=C/c1ccccc1OCc1ccc(Cl)cc1	-9	20%	-3	8%	5%	50µM*
CCOC(=O)Cc1ccc(NC(=O)NCc2ccc3c(c2)CCN3C(=O)CC)cc1	·	20%[57 µM]	·	0%	4%	-11%
Cc1cccc(CNC(=O)Cc2ccc(NC(=O)N3CCCCc4ccccc43)cc2)c1	·	30%	·	-17%	-1%	-20%
COc1ccc(CNC(=O)CCc2c(C)nn(-c3ccc(N4CCOCC4)nn3)c2C)cc1	·	-5%	·	-37%	1%	-20%
COc1cccc(-c2nnc3sc(-c4ccccn4)nn23)c1	-6	?	-10	·	4%	6%[11.4 µM]
COc1cccc(NC(=O)Cn2c(CCC(=O)O)ccc2-c2ccc(Cl)cc2)c1	3	-13%	4	45µM*	7%	-22%
Cc1cc(=O)[nH]c(NN=Cc2cc(Br)ccc2O)n1	-89*	17%	-94*	·	·	79µM*
COC(=O)c1ccc(NC(=O)CN2CCCN(Cc3ccc(Cl)cc3)S2(=O)=O)cc1	·	25%	·	-13%	4%	-19%
COc1ccc(NC(=O)CN(C)CC(=O)Nc2ccc(N3CCOCC3)cc2)c([N+](=O)[O-])c1	-11	-7%	-8	45µM*	8%	?
COC(=O)c1ccc(/C=C/C(=O)OCC(=O)Nc2sccc2C(N)=O)cc1	?	21%	-69*	·	0%	-12%
Cc1ccc(S(=O)(=O)CCNC(=O)Cc2ccccc2)cc1	1	-3%	0	-12%	5%	20µM*
COc1ccc(NC(=O)c2sc3nc(-c4cc5ccc(OC)cc5oc4=O)[nH]c(=O)c3c2C)cc1	·	14%	·	-2%	5%	-18%
COc1cc(C(=O)NS(=O)(=O)c2ccccc2C)ccc1Cc1cn(C)c2ccc(NC(=O)OC3CCCC3)cc12	·	·	·	50µM*	2%	·
Cc1ccc(N=Cc2sc(O)c3ccccc23)cc1	8	67%	18	33%	-3%	14%[57.1 µM]
O=[N+]([O-])c1cc(F)cc(F)c1Nc1cc(F)cc(F)c1	?	?	?	·	·	45µM*
COc1ccc(Cl)cc1NC(=O)C(C)N1CCN(C/C=C/c2ccccc2)CC1 (stereo unspecified)	-18	13µM*	-12	50µM*	0%	3.5µM*
COc1ccc(CCNCC(=O)Nc2ccc(C)c(S(=O)(=O)N(C)C)c2)cc1OC	4	-20%	-20	22µM*	79µM*	?
COc1cc(/C=C2/C(=O)NN(c3cccc(Cl)c3)C2=O)cc(OC)c1O	-3	?	3	28µM*	·	50µM*
C=CCn1c(C(CCC(C)C)CC(C)(C)O)n[nH]c1=S (stereo unspecified)	1	-8%	3	10%	5%	7.1µM*
C=CCN(CC=C)CCOc1ccccc1	6	-18%	-1	56µM*	3%	3.5µM*
CCOC(=O)c1ccc(NC(=O)Cn2ncc3c(C)n(Cc4ccccc4F)c(C)c3c2=O)cc1	·	38%	·	-1%	5%	-12%
C[C@@H](CNC1CCCCC1)OC(=O)c1ccccc1	·	·	·	·	13%[21 µM]	·
O=C(Nc1cccc(F)c1)c1ccc2snnc2c1	·	44%	·	-20%	3%	6%
Nc1ccc(N2CCN(c3cccc(Cl)c3)CC2)cc1	?	?	-3	35µM*	-4%	45µM*
O=C1/C(=C/c2cccs2)SC(=S)N1c1cccc(O)c1	-19	-31%	-29	?	11%	16µM*
SMILES	Six1-Eya2 blk	HP1b chromo inh	CtBP-E1A inh	BAZ2B block	TDP1 inh	JMJD2A Tudor
CC(C)c1ccc(NC(=O)CSC2=Nc3ccccc3C3=NC(CCC(=O)NCc4cccs4)C(=O)N23)cc1 (stereo unspecified)	·	43%	·	-5%	0%	-17%
COc1ccc(C2=C(C)C(N3CCC(C(=O)Nc4ccccc4F)CC3)=NS2(=O)=O)cc1	·	-4%	·	?	·	-25%
COc1ccc(-c2ccc(C(C)=O)cc2)cc1[C@H]1[C@H]2C=CC[C@@H](C)[C@@H]2C(=O)N1Cc1ccccc1	12	12%	·	-22%	5%	-29%
S=c1[nH]nc(Cn2cnc3ccccc32)n1-c1ccccc1	-2	-7%	9	-15%	·	4.5µM*
COC(=O)c1ccc(CN2C(=O)c3ccccc3C2=O)cc1	10	45%	12	5%	2%	6%
Cn1c(=O)n(C)c2cc([N+](=O)[O-])c(N3CCN(S(C)(=O)=O)CC3)cc21	-1	28%	-3	50µM*	1%	-8%
CC(C)C[C@@H](CC(=O)N[C@@H](CCC(=O)O)CC(=O)O)NC(=O)[C@@H]1CCCC[C@H]1NC(=O)C[C@H](CCCN)NC(=O)C[C@H](Cc1c[nH]c2ccccc12)NC(=O)[C@@H]1CCCC[C@H]1N	·	·	·	·	4%	·
C=CCOc1ccc(/C=C2\SC(=S)N(NS(=O)(=O)c3ccccc3)C2=O)cc1	2	-25%	5	50µM*	·	?
Cn1c(-c2sc3cc(C(F)(F)F)cnc3c2-c2ccccn2)n[nH]c1=S	0	23%	-5	-16%	5%	14µM*
COCCCn1c(=O)/c(=C\c2cccc(OC)c2OC)s/c1=C(/C#N)C(=O)Nc1ccc(C(=O)O)cc1	-1	6%	-3	45µM*	·	-9%[11.4 µM]
c1ccc2c(c1)ncn2CCn1cnc2ccccc21	13	53%	9	13%	·	12%[57.1 µM]
COc1ccc(-c2nnc3ccc(SC(C(C)=O)C(C)=O)nn23)cc1OC	-8	-1%	11	·	0%	20µM*
Cc1nc(NC(=O)c2ccccc2)sc1-c1csc(Nc2ccc(C(=O)O)cc2)n1	5	40µM*	-3	10µM*	3%	22µM*
CC(C)CC(c1nnnn1C1CCCCC1)N1CCN(C(=O)c2ccco2)CC1 (stereo unspecified)	3	10%	0	-24%	·	-13%
CN(CC(=O)Nc1ccc(N2CCOCC2)cc1)CC(=O)Nc1ccc(Cl)cc1[N+](=O)[O-]	-24	?	-7	56µM*	-1%	?
O=C(CSc1ccc(-c2ccccc2)nn1)c1ccccc1	8	39%	8	4%	0%	-19%
NC(=O)CSc1ncc2c(n1)-c1ccccc1N(Cc1ccc(F)cc1)S2(=O)=O	·	22%	·	-19%	3%	8%
COc1ccc(/C=C(\CC(=O)O)c2nc3ccccc3s2)cc1O	7	21%	3	-12%	-7%	-23%
O=C1NC(=Nc2ccccc2)S/C1=C\c1ccccc1	0	48%	2	-32%	·	-16%
CCCCn1c(=O)c2oc3ccccc3c2n(Cc2ccc(C)cc2)c1=O	·	29%	·	3%	-5%	-3%
N#Cc1ccccc1OCC(=O)Nc1nc(-c2ccccn2)cs1	-83*	·	?	·	·	·
O=C(CC(=O)c1cc(Cl)ccc1O)c1ccccc1	-5	6%	11	-3%	7%	-24%

Bioassay records deposited in PubChem by National Center for Advancing Translational Sciences (NCATS).
